Source: PubChem BioAssay (several laboratories)
Hits are enriched below; roughly 1.8% of the tested compounds scored in any of these assays.
GRK2 aptamer HTS = blocks RNA aptamer binding to human GRK2; P25098; bead flow cytometry, FAM-aptamer displacement from GRK2; inhibition of aptamer binding, % at 10 µM; 330,000 compounds, 0.59% hits;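 active = inhibition of aptamer binding above 40%, roughly 3 SD of noise, on plates passing a quality check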;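 note: median bead fluorescence of bound FAM aptamer so fluorescent compounds give negative values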
PKD1 kinase inh = blocks activity of human protein kinase D1 | Q15139 | AID 797 | PKD1 kinase fluorescence polarization assay | 200,000 compounds, 0.056% hits | inhibition, % (concentration not given with the values)
HDAC3 inh = human HDAC3 inhibition; O15379; recombinant HDAC3, fluorogenic peptide/trypsin coupled, fluorescence; inhibition, % at 8.3 µM; 320,000 compounds, 0.15% hits; in the data active = inhibition above about 26%, passing the limit was not always enough; inconclusive = no clear call, values can overlap the other calls
DSG3 Ab inh = human desmoglein-3 autoantibody binding inhibition. binding (percent of control), % at 10 µM. AID 588358. 310,000 compounds, 0.48% hits. DSG3-coupled beads, scFv-anti-DSG3-GFP binding, flow cytometry; hits give low values. P32926;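 active = binding more than 3 SD below its plate's average and above zero; inconclusive = below that plate limit but binding exactly zero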;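 note: hits lower antibody fragment binding to DSG3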
VLA-4 inh = inhibition in a human VLA-4 binding assay; P13612; VLA-4 expressing cells, ligand binding flow cytometry; inhibition, % (about 7 µM as worked out from the volumes in the protocol); 330,000 compounds, 0.2% hits; AID 2557
LANA-H2B inh = blocks KSHV LANA binding to histone H2A/H2B. Q9QR71. cell-free LANA-H2A/H2B peptide, fluorescence polarization. inhibition, % (test concentration not listed). 320,000 compounds, 0.6% hits; in the data active = inhibition mostly above about 10%, no sharp cut-off; inactive = mostly below about 6.7%
Active calls of the source: *; ? = inconclusive; . = no result shown; + = active, no number; ! = not confirmed by another sample. Cut-off read from the data, not from the text of the source, unless noted: active = inhibition above about 50%; inactive = the rest.

SMILES | GRK2 aptamer HTS | PKD1 kinase inh | HDAC3 inh | DSG3 Ab inh | VLA-4 inh | LANA-H2B inh
CCC(CC)C(=O)N=C1SC2CS(=O)(=O)CC2N1CCc1ccc(OC)c(OC)c1 (centres undefined) | 0 | . | 7 | . | 9 | -1
CCc1cccc(NS(=O)(=O)c2cccc3cccnc23)c1 | 1 | . | 2 | 97 | -4 | 0
O=C(Nc1ccc(F)c(F)c1)C1=COCCO1 | 0 | . | -2 | 97 | 6 | 6
COc1ccccc1Cn1c(/C=C/c2ccccc2)nc2ccccc21 | 0 | -4 | . | 99 | 0 | .
CC(C)n1cnc2cc(NCc3ccccc3O)ccc21 | 2 | . | -9 | 102 | -3 | 2
O=C(CSc1ccc(-c2ccc(F)cc2)nn1)N1CCN(c2ccccc2)CC1 | 0 | -7 | 0 | 84* | -7 | 3
Cc1cn([C@H]2C[C@H](N=[N+]=[N-])[C@@H](CO)O2)c(=O)[nH]c1=O | 0 | -8 | -2 | 138 | 7 | 15*!
O=C(Nc1cc(Cl)ccc1Cl)c1ccc(OC(=O)c2ccco2)cc1 | 0 | -1 | -5 | 65* | 14 | 1
O=C(c1cccc([N+](=O)[O-])c1)c1ccc2c(c1)OCCOCCOCCOCCO2 | 0 | . | 6 | 95 | 11 | 13*
CSc1nc(C(C)C)ccc1CNC(=O)CC(C)c1ccccc1 (centres undefined) | 0 | . | 7 | 99 | 1 | 1
O=C(Nc1ccc(C(F)(F)F)cc1-c1ccccc1)c1ccccc1 | 0 | -4 | -5 | 65* | 2 | 2
CC(C)Cn1c(SCC(=O)Nc2ccc3[nH]c(=O)[nH]c3c2)nc2ccccc2c1=O | 0 | . | -3 | 99 | 0 | -5
CCN(CC)c1ccc(NC(=S)NCC2CCCO2)cc1 (centres undefined) | 0 | -6 | -9 | 101 | 17 | -6
COc1cc(CN(C)c2ncnc3sccc23)ccc1OC(F)F | 2 | . | 6 | 35* | 0 | 16*
CCN(N=O)c1ccc(C=C2C=Cc3ccccc32)cc1 | . | . | . | 96 | . | .
Cc1ccc(NC(=O)c2cccc(OCc3c(C)noc3C)c2)cc1 | 2 | -4 | 5 | . | -4 | 0
O=C(CSCc1ccco1)c1ccc(Cl)s1 | 0 | -9 | 90* | . | 5 | 1
O=[N+]([O-])c1ccccc1C=CC=NN=Cc1ccccc1O | . | . | . | -3.9* | . | .
Cn1nc(CC(=O)NC2CCCCCCCCCCC2)c2ccccc2c1=O | 0 | -7 | 11 | 98 | -7 | -4
Cn1c(=O)c(=O)n(C)c2cc(S(=O)(=O)N3CCC(Cc4ccccc4)CC3)ccc21 | 2 | 2 | -7 | 91 | 4 | 13*
Cc1c(/C=N/NC(=O)c2cccnc2)c2ccccc2n1Cc1ccccc1 | 0 | -1 | 2 | 208 | -13 | 12*
CCOc1ccc(-c2nnn(CC(=O)Nc3ccccc3OC)n2)cc1OCC | 3 | 13 | 3 | 115 | -13 | -4
COc1ccc(C2N3CC4(C)CN2CC(C)(C3)C4)cc1OC (centres undefined) | 1 | 0 | 3 | 105 | -19 | 6.4*
CCCC(C(=O)O)N1C(=O)/C(=C/c2cccn2C)SC1=S (centres undefined) | 1 | -1 | 11 | 104 | -62 | -26
COc1cccc2cc(C(C)N(CCCN3CCOCC3)C(=S)Nc3cccc(C)c3)oc12 (centres undefined) | 16 | -4 | 0 | 89 | -9 | 13*
COc1cc(C(=O)N/N=C/c2ccc(OC(=O)c3ccccc3)c(OC)c2)ccc1O | 1 | . | 5 | . | 3 | 2
Cn1c(=O)cc2c3c(c(N4CCCCC4)ccc31)C(=O)c1ccccc1-2 | 2 | . | 6 | 104 | -11 | 22*
COc1ccccc1CNC(=O)COC(=O)c1cc(=O)c2ccccc2o1 | 1 | . | 4 | 106 | -6 | 17*
CCN(CC)CCCN1C(=O)C(=O)/C(=C(/O)c2ccccc2)C1c1cc(OC)ccc1OC (centres undefined) | 1 | . | 3 | 108 | 8 | 17*
Cc1cccc(NC(=O)c2ccc(Cl)nc2)n1 | 0 | . | 3 | 105 | -17 | 1
